# Hits are enriched below; roughly 3.5% of the tested compounds scored in any of these assays.
# TWEAK Fn14 block = blocks TWEAK-Fn14 interaction in a reporter cell assay | TWEAK-stimulated Fn14 reporter cells, luciferase luminescence, 8 h | inhibition, % at 10 µM | 360,000 tested, 2% active | AID 1159606; in the data active = inhibition above about 50%
# HSP90 inh = HSP90 refolding inhibition in rabbit reticulocyte lysate. 290,000 tested, 0.91% active. luciferase refolding luminescence, 3 h. AID 1789. inhibition, % at 5.6 µM;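 active = inhibition above the screen-wide mean plus 3 SD, computed separately per campaign, cut at about 16% in these data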;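 note: 0% = DMSO wells and 100% = 60 µM geldanamycin wells; inhibitors lower the luminescence because luciferase stays unfolded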
# TRAIL sens C8 = caspase-8 TRAIL sensitization; 360,000 tested, 1% active; inhibition (viability loss, TRAIL sensitization), % at 10 µM; AID 624354; NB7+C8 cells + TRAIL, ATPlite viability luminescence;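 active = compounds causing at least 50% loss of cell viability in the single-dose screen, relative to plate controls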
# TROY signal inh = inhibitors of TROY-dependent NF-kB signaling. Q293 LMP1-TROYcd NF-kB luciferase reporter, 4 h. inhibition, % at 10 µM. 360,000 tested, 0.98% active. AID 1347056;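 active = compounds whose plate-normalised and pattern-corrected inhibition of the luciferase reporter signal at the single screening dose is 50% or more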
# PPC-1+TRAIL kill = compounds killing PPC-1 cancer cells with TRAIL present (potentiator screen, no TRAIL-free arm). PPC-1 cells + TRAIL, ATPLite viability luminescence. cell killing (% activity), % at 4 µM or 5 µM. 220,000 tested, 0.41% active;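 active = cell killing above 50% in the first pass at 4 µM, then a duplicate retest at 5 µM averaging 50% or more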;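 note: plate controls were cells with TRAIL plus DMSO for no effect and medium-only wells lacking cells for full effect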
# Platelet DG rel = modulates dense granule release in human platelets. human platelet-rich plasma, SFLLRN dense granule ATP release, luminescence. inhibition, %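 (compounds screened at 7.5 µM in platelet-rich plasma)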. 300,000 tested, 0.22% active. AID 1663;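 active = mean replicate score, as percent of positive control, at or above 50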
# Active calls of the source: *; . = not tested or not shown.
SMILES,TWEAK Fn14 block,HSP90 inh,TRAIL sens C8,TROY signal inh,PPC-1+TRAIL kill,Platelet DG rel
Cn1cnc2nc(Cl)nc(Cl)c21,54.3*,.,4.9,18.1,.,.
Cc1c(C)c2ccc(OC(C)C(=O)NCCc3c[nH]c4ccccc34)cc2oc1=O (stereo not given),1.4,-5.7,-8.1,3.9,.,1.5
COc1cccc(CNC(=O)c2cc(S(=O)(=O)N3CCCC3)cn2C)c1,4.1,1.2,7.0,-1.6,.,57.2*
CC1=C(C(=O)N2CCOCC2)CC(CC(=O)NCCN2CCOCC2)C(=O)N1Cc1ccc(F)cc1 (stereo not given),6.6,.,-16.6,-11.0,.,.
COC(=O)c1ccc(NC(=O)c2ccc[n+]([O-])c2)cc1,86.7*,1.4,7.6,1.8,.,-14.0
Cc1ccc(-c2nc3ccccc3nc2-c2ccccc2)cc1,95.8*,-0.1,-2.1,-1.0,.,-3.5
COc1cc(OC)c(NC(=O)c2cc3ccccc3cc2O)cc1Cl,94.1*,.,43.7,57.4*,.,.
CC(=O)Nc1ccc(NC(=O)CN(c2ccc(C(C)C)cc2)S(=O)(=O)c2ccccc2)cc1,1.5,-0.1,7.2,-1.7,2.8,0.8
COc1ccc(S(=O)(=O)NCCC(=O)NC2CCCCC2C)cc1[N+](=O)[O-] (stereo not given),2.5,.,-0.9,14.2,.,.
CCC(=O)Nc1cccc(C(=O)/C=C/c2cc(Br)ccc2OC)c1,94.4*,0.0,-29.8,6.2,4.3,6.8
COc1ccc(S(=O)(=O)N2CCOCC2)cc1NC(=O)COC(=O)C1COc2ccccc2O1 (stereo not given),43.3,1.8,3.9,69.3*,8.1,-64.5
COc1cccc(NC(=O)N2C3CCCC2CC(NC(=O)C2CC2)C3)c1 (stereo not given),7.6,0.1,-6.5,16.7,.,-3.0
CCCCOC(=O)CCc1c(C)n[nH]c1C,-3.4,-0.6,-5.7,7.1,-4.8,1.2
COc1cc(-c2cc(C(=O)Nc3cccc(C(C)=O)c3)c3ccccc3n2)cc(OC)c1OC,59.6*,2.2,7.3,8.8,.,8.6
CS(=O)(=O)c1nc(-c2ccccc2)cc(C(F)(F)F)n1,46.9,0.9,59.0*,52.7*,-1.5,16.8
CS(=O)(=O)c1ccccc1C(=O)Nc1ccc(-c2nc3ccccc3[nH]2)cc1,-19.0,-1.4,12.2,-67.6,.,4.7
CCOc1ccc(C(=O)Nc2nc3ccccc3[nH]2)cc1OCC,22.2,-2.6,2.2,-11.6,8.6,-3.7
COc1ccc(-c2cc(C(=O)N/N=C/c3cccnc3)c3ccccc3n2)cc1,-19.5,-3.1,54.1*,-36.2,.,.
CC(C)(C)C1CCc2sc(C(=O)NNC(=O)CCl)cc2C1 (stereo not given),-6.9,-3.1,88.1*,-11.1,15.4,-1.5
Cc1[nH]c2ccccc2c1/C=C/C(=O)c1ccccc1,-7.4,-6.4,-0.4,-81.5,14.1,-3.1
CCC(C(=O)NCC1CCCO1)N(Cc1ccc(F)cc1)C(=O)CNS(=O)(=O)c1ccccc1 (stereo not given),18.0,0.6,-0.5,-4.1,.,-7.6
CCc1nc2c(OCCC3CCCCC3)cccn2c1N(C)C(=O)c1ccc(C)cc1,8.0,.,9.7,7.2,.,.
Cc1cc(NC(=O)c2cccc(Cl)c2)n[nH]1,-8.5,.,16.7,-41.1,.,12.2
O=C(Nc1nc(-c2cc3ccccc3o2)cs1)c1ccc(S(=O)(=O)N2CCCC2)cc1,83.0*,1.5,38.3,39.1,11.1,-9.8
COc1ccc(Br)c(OC)c1C(=O)NC(=O)Nc1nc(C)cc(C)n1,14.1,-2.9,-0.8,6.9,-2.1,.
SMILES,TWEAK Fn14 block,HSP90 inh,TRAIL sens C8,TROY signal inh,PPC-1+TRAIL kill,Platelet DG rel
COc1ccc2nc(-c3ccc(F)cc3)sc2c1,75.3*,.,65.0*,39.1,.,25.5
Cc1c(C(=O)N2CCC(n3nccc3NC(=O)C3CC3)CC2)[nH]c2ccc(Cl)cc12,-4.1,0.4,22.1,-0.5,.,10.8
CSc1nc2cc(Oc3cccc(Cl)c3Cl)c(Cl)cc2[nH]1,23.1,1.0,1.5,56.4*,10.4,-1.0
CCC1CCCCN1Cc1nc(Cc2ccccc2Cl)no1 (stereo not given),0.5,-1.4,85.2*,-15.9,0.4,14.2
CC1(C)c2[nH]c3ccccc3c2C[C@H]2C(=O)N(Cc3cccc(F)c3)C(=O)N21,51.3*,.,-9.5,28.6,.,-2.0
Cc1noc2ncnc(Sc3c(Cl)cccc3Cl)c12,25.2,5.0,10.3,57.0*,23.6,1.8
CCOc1cc(CNc2ccc3c(c2)CCC3)ccc1OC,.,15.4,.,.,0.0,3.3
CC(C)NC(=O)C1CCN(C(=O)N(C)C)CC1,51.5*,-1.5,18.8,6.3,26.4,-2.5
N#Cc1cc(NC(=O)c2ccc(Cl)cc2)ccc1Sc1ccccc1,64.2*,.,28.7,50.4*,.,.
C(=N/N1CCN(c2ccccc2)CC1)/c1ccncc1,-5.5,-0.4,5.1,-11.4,10.7,2.7
O=C(Nc1ccc2c(c1)OCCO2)c1cnc2ccccn2c1=O,69.6*,-2.7,40.3,-19.7,.,14.0
COc1ccccc1CNC(=O)CS(=O)(=O)Cc1ccccc1,16.1,-2.4,-16.3,8.0,.,6.1
CCn1nc(C(=O)OCC(=O)c2cc(C)n(Cc3cccs3)c2C)c2ccccc2c1=O,10.4,33.2*,21.1,11.5,-2.0,-2.8
CC(C)(C)OC(=O)CC[C@@H](C(=O)NCCCCCCCCCCC(=O)N1CCN(C(=O)OC(C)(C)C)CC1)n1cc(CCCCCNC(=O)OC(C)(C)C)nn1,13.3,.,7.9,-14.2,.,.
O=[N+]([O-])c1ccc(S(=O)(=O)NN=Cc2ccc(Cl)c(Cl)c2)cc1,6.4,.,-6.9,-9.0,.,.
NC(=O)c1cc(Cl)ccc1OCC(=O)Nc1ccc2c(c1)OCO2,-12.1,.,68.5*,-38.0,.,.
CCn1c(=O)c2sccc2n(CC(=O)NC2CCCC2)c1=O,27.7,-1.7,-12.8,9.6,.,-10.8
COc1ccccc1-c1cc2nc(-c3ccccc3)cc(N3CCN(C(=O)c4ccoc4)CC3)n2n1,20.5,.,74.0*,4.0,.,.
COc1ccc(C(=O)C2CCCN(C(=O)C3=CCCC3)C2)cc1OC (stereo not given),1.2,-2.7,-6.8,8.9,-4.7,-6.3
COc1ccc(Cc2c(-c3ccco3)nc3c(C)cc(Br)cn23)c(C)c1,18.6,.,-16.4,12.8,.,.
Cc1ccccc1C(=O)NC(CC(C)C)C(=O)NCC(C)(C)N1CCOCC1 (stereo not given),0.0,.,11.7,-30.5,.,.
CC(C)CN(C(=O)CSc1nc(-c2ccccc2)cn1N)c1c(N)n(Cc2ccccc2)c(=O)[nH]c1=O,43.2,.,17.3,53.5*,.,6.7
CCc1ccc(-c2cn3c(n2)SCC3)cc1,-11.0,4.2,28.8,-16.5,31.0,9.2

# Bioassay records: PubChem, several laboratories
